Results: the supplement of paper PMC8728848
The full list was thinned out, with the strongest signals kept by preference.

Key:
Experiment in all cases: glycan array binding signal (z-score within array); higher = stronger binding
Details in all cases: glycan notation: IUPAC condensed, linker removed
Fuc(a1-2)Gal = biological target: Fuc(a1-2)Gal
Summary of the method: (§1)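 Negative Z-scores can be read as non-binding. The Z-score is calculated within each array and then averaged across arrays of one protein sequence at different concentrations or buffers and across linkers. Arrays, 3228 in all, were curated from the Consortium for Functional Glycomics database and kept only where the protein sequence was available.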

Fuc(a1-2)Gal(b1-3)GalNAc = biological target: Fuc(a1-2)Gal(b1-3)GalNAc
Summary of the method: as §1

[1] = biological target: Fuc(a1-2)Gal(b1-3)GlcNAc(b1-2)Man(a1-3)[Fuc(a1-2)Gal(b1-3)GlcNAc(b1-2)Man(a1-6)]Man(b1-4)GlcNAc(b1-4)[Fuc(a1-6)]GlcNAc
Summary of the method: as §1

[2] = biological target: Fuc(a1-2)Gal(b1-3)GlcNAc6S
Summary of the method: as §1

Fuc(a1-2)Gal6S(b1-4)Glc = biological target: Fuc(a1-2)Gal6S(b1-4)Glc
Summary of the method: as §1

[3] = biological target: Fuc(a1-2)[Gal(a1-3)]Gal(b1-4)[Fuc(a1-3)]GlcNAc(b1-3)GalNAc
Summary of the method: as §1

[4] = biological target: Fuc(a1-2)[Gal(a1-4)]Gal(b1-4)GlcNAc
Summary of the method: as §1

[5] = biological target: Fuc(a1-2)[GalNAc(a1-3)]Gal(b1-4)Glc
Summary of the method: as §1

[6] = biological target: Fuc(a1-2)[GalNAc(a1-3)]Gal(b1-4)[Fuc(a1-3)]GlcNAc
Summary of the method: as §1

[7] = biological target: Fuc(a1-3)[Gal(b1-4)]GlcNAc(b1-3)Gal(b1-4)[Fuc(a1-3)]GlcNAc(b1-3)Gal(b1-4)[Fuc(a1-3)]GlcNAc
Summary of the method: as §1

[8] = biological target: Fuc(a1-3)[Gal(b1-4)]GlcNAc(b1-3)GalNAc
Summary of the method: as §1

Fuc(b1-3)GlcNAc = biological target: Fuc(b1-3)GlcNAc
Summary of the method: as §1

[9] = biological target: Gal(a1-3)Gal(b1-4)GlcNAc(b1-2)Man
Summary of the method: as §1

[10] = biological target: Gal(a1-3)Gal(b1-4)GlcNAc(b1-3)GalNAc
Summary of the method: as §1

[11] = biological target: Gal(b1-3)[Fuc(a1-4)]GlcNAc(b1-3)Gal(b1-4)[Fuc(a1-3)]GlcNAc
Summary of the method: as §1

[12] = biological target: Gal(b1-3)[GlcNAc(b1-6)]GalNAc
Summary of the method: as §1

[13] = biological target: Gal(b1-4)GalNAc(a1-3)[Fuc(a1-2)]Gal(b1-4)GlcNAc
Summary of the method: as §1

[14] = biological target: Gal(b1-4)GlcNAc(b1-2)Man(a1-3)[Gal(b1-4)GlcNAc(b1-2)Man(a1-6)]Man(b1-4)GlcNAc(b1-4)[Fuc(a1-6)]GlcNAc
Summary of the method: as §1

[15] = biological target: Gal(b1-4)GlcNAc(b1-2)Man(a1-3)[Gal(b1-4)GlcNAc(b1-2)Man(a1-6)][Gal(b1-4)GlcNAc(b1-4)]Man(b1-4)GlcNAc(b1-4)[Fuc(a1-6)]GlcNAc
Summary of the method: as §1

[16] = biological target: Gal(b1-4)GlcNAc(b1-3)Gal(b1-4)Glc
Summary of the method: as §1

[17] = biological target: Gal(b1-4)GlcNAc(b1-3)Gal(b1-4)GlcNAc(b1-3)Gal(b1-4)GlcNAc
Summary of the method: as §1

[18] = biological target: Gal(b1-4)GlcNAc(b1-3)Gal(b1-4)GlcNAc(b1-3)Gal(b1-4)GlcNAc(b1-2)Man(a1-3)[Gal(b1-4)GlcNAc(b1-3)Gal(b1-4)GlcNAc(b1-3)Gal(b1-4)GlcNAc(b1-2)Man(a1-6)]Man(b1-4)GlcNAc(b1-4)GlcNAc
Summary of the method: as §1

[19] = biological target: Gal(b1-4)GlcNAc(b1-3)Gal(b1-4)GlcNAc(b1-3)Gal(b1-4)GlcNAc(b1-2)Man(a1-3)[Gal(b1-4)GlcNAc(b1-3)Gal(b1-4)GlcNAc(b1-3)Gal(b1-4)GlcNAc(b1-2)Man(a1-6)]Man(b1-4)GlcNAc(b1-4)[Fuc(a1-6)]GlcNAc
Summary of the method: as §1

[20] = biological target: Gal(b1-4)GlcNAc(b1-3)Gal(b1-4)GlcNAc(b1-3)Gal(b1-4)GlcNAc(b1-2)[Gal(b1-4)GlcNAc(b1-3)Gal(b1-4)GlcNAc(b1-3)Gal(b1-4)GlcNAc(b1-6)]Man(a1-6)[Gal(b1-4)GlcNAc(b1-3)Gal(b1-4)GlcNAc(b1-3)Gal(b1-4)GlcNAc(b1-2)Man(a1-3)]Man(b1-4)GlcNAc(b1-4)[Fuc(a1-6)]GlcNAc
Summary of the method: as §1

[21] = biological target: Gal(b1-4)GlcNAc(b1-3)Gal(b1-4)GlcNAc(b1-3)Gal(b1-4)GlcNAc(b1-3)Gal(b1-4)GlcNAc(b1-2)Man(a1-3)[Gal(b1-4)GlcNAc(b1-3)Gal(b1-4)GlcNAc(b1-3)Gal(b1-4)GlcNAc(b1-3)Gal(b1-4)GlcNAc(b1-2)Man(a1-6)]Man(b1-4)GlcNAc(b1-4)GlcNAc
Summary of the method: as §1

[22] = biological target: Gal(b1-4)GlcNAc(b1-3)Gal(b1-4)GlcNAc(b1-3)Gal(b1-4)GlcNAc(b1-3)Gal(b1-4)GlcNAc(b1-2)Man(a1-3)[Gal(b1-4)GlcNAc(b1-3)Gal(b1-4)GlcNAc(b1-3)Gal(b1-4)GlcNAc(b1-3)Gal(b1-4)GlcNAc(b1-2)Man(a1-6)]Man(b1-4)GlcNAc(b1-4)[Fuc(a1-6)]GlcNAc
Summary of the method: as §1

B1: B725 (Bifidobacterium sp) (protein)
chain: MNNTTRAVIATAAIGALLIPLAGCGNTTTSSGKTELTVWSWDASIDRAAKSFMKANPDITVKVSNVGSTEETYTALNNAAQAGSGLPDVTLIEYLAIPQFVHSDTLMDLSKVYNTAKLKDTFTPGTWNSVNINGGLYAMPADSGPMAYFYDKDVFDKAGISEPPTTWDEFYEDAKKIRATGSYITSDSGDAGLFNAMMWAMGGHAYKLNDDKLTINIAKDKGAQRFMDLWQKMRDEDLIDVHTKTWTDDWMKSLGDGSIASLISGAWMANNLLQGVPQATGKFRVALLPTIDGTPINGEYGGSGLAITKKIPDGKLDAAKKFVEYVTTNDEGIDARVSNGSFPATTKTLNQKDFLAKTTLRNTDGSDNEFFGGQKYNEIFSQAAKDVTGKWEFLPFEPYARSVYNDNMGSFFAGKTSFRTAADNWQKALKDYAKDQGFTVQ
**Q.** Which results are given for B1?
**A.** glycan array binding signal (z-score) (Fuc(a1-2)Gal): -0.221; glycan array binding signal (z-score) (Fuc(a1-2)Gal(b1-3)GalNAc): -0.216; glycan array binding signal (z-score) [1]: -0.181; glycan array binding signal (z-score) [2]: -0.234; glycan array binding signal (z-score) (Fuc(a1-2)Gal6S(b1-4)Glc): -0.199; glycan array binding signal (z-score) [3]: -0.208; glycan array binding signal (z-score) [4]: -0.23; glycan array binding signal (z-score) [5]: -0.222; glycan array binding signal (z-score) [6]: -0.217; glycan array binding signal (z-score) [7]: -0.21; glycan array binding signal (z-score) [8]: -0.216; glycan array binding signal (z-score) (Fuc(b1-3)GlcNAc): -0.226; glycan array binding signal (z-score) [9]: -0.214; glycan array binding signal (z-score) [10]: -0.225; glycan array binding signal (z-score) [11]: -0.203; glycan array binding signal (z-score) [12]: -0.224; glycan array binding signal (z-score) [13]: -0.218; glycan array binding signal (z-score) [14]: -0.204; glycan array binding signal (z-score) [15]: -0.231; glycan array binding signal (z-score) [16]: 6.34; glycan array binding signal (z-score) [17]: 6.94; glycan array binding signal (z-score) [18]: 5.11; glycan array binding signal (z-score) [19]: 4.38; glycan array binding signal (z-score) [20]: 7.51; glycan array binding signal (z-score) [21]: 5.3; glycan array binding signal (z-score) [22]: 4.85
